# “And” between values parts separate entries of the source, which are not always exact repeats. Identical values can stand only once. The campaign covered roughly 5,500 compounds. About 2,000 (36%) were called active. Roughly 18% stayed inconclusive and do not appear here. Rule as the data show it: active = normalized growth mostly below about 0.91 (no sharp cut-off); inconclusive = no clear call, values can overlap the other calls; inactive = mostly above about 0.92. Some of the results follow. Where a structure was tested more than once in an assay, its records may differ in their call.
# Assay: chemical genetic growth profiling, strain panel (AID 1159580);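 also: tested at 20 µM; growth read once vehicle control cultures reached saturation at 30 °C; 1 = growth at the plate median or of vehicle wells; lower values mean less growth of the strain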
# Conditions: growth OD
smiles,measurement,setting,value
O=c1cc(-c2ccccc2)oc2cc(O)cc(O)c12,normalized growth,"S. cerevisiae deletion strains, locus YJR075W, strain HOC1, stronger effect = lower value",0.924 (inactive)
same,normalized growth,"S. cerevisiae deletion strains, locus YKL009W, strain mrt4, stronger effect = lower value",0.667 (active)
same,normalized growth,"S. cerevisiae deletion strains, locus YKL068W, stronger effect = lower value",0.943 (inactive)
same,normalized growth,"S. cerevisiae deletion strains, locus YKL085W, strain MDH1 (second series), stronger effect = lower value",0.888 (active)
same,normalized growth,"S. cerevisiae deletion strains, locus YKL085W, strain MDH1, stronger effect = lower value",0.888 (active)
same,normalized growth,"S. cerevisiae deletion strains, locus YKL160W, strain elf1, stronger effect = lower value",0.908 (inactive) and 0.809 (active)
same,normalized growth,"S. cerevisiae deletion strains, locus YKL190W, strain CNB1, stronger effect = lower value",0.941 (inactive)
same,normalized growth,"S. cerevisiae deletion strains, locus YKR001C, strain vps1, stronger effect = lower value",0.813 (active)
same,normalized growth,"S. cerevisiae deletion strains, locus YKR026C, strain gcn3, stronger effect = lower value",0.94 (inactive) and 0.912 (active)
same,normalized growth,"S. cerevisiae deletion strains, locus YKR091W, strain srl3, stronger effect = lower value",0.943 (inactive) and 0.912 (active)
same,normalized growth,"S. cerevisiae deletion strains, locus YLL001W, strain dnm1, stronger effect = lower value",0.94 (inactive) and 0.905 (inactive)
same,normalized growth,"S. cerevisiae deletion strains, locus YLL026W, stronger effect = lower value",0.936 (inactive) and 0.919 (active)
same,normalized growth,"S. cerevisiae deletion strains, locus YLL041C, strain sdh2, stronger effect = lower value",0.946 (inactive) and 0.915 (active)
same,normalized growth,"S. cerevisiae deletion strains, locus YLR027C, strain aat2, stronger effect = lower value",0.943 (inactive) and 0.867 (active)
same,normalized growth,"S. cerevisiae deletion strains, locus YLR039C, strain RIC1, stronger effect = lower value",0.715 (inactive)
same,normalized growth,"S. cerevisiae deletion strains, locus YLR058C, strain SHM2, stronger effect = lower value",0.965 (inactive)
same,normalized growth,"S. cerevisiae deletion strains, locus YLR102C, strain apc9, stronger effect = lower value",0.947 (inactive)
same,normalized growth,"S. cerevisiae deletion strains, locus YLR113W, strain HOG1, stronger effect = lower value",0.831 (active)
same,normalized growth,"S. cerevisiae deletion strains, locus YLR221C, strain rsa3, stronger effect = lower value",0.944 (inactive) and 0.828 (active)
same,normalized growth,"S. cerevisiae deletion strains, locus YLR258W, strain gsy2, stronger effect = lower value",0.924 (inactive) and 0.838 (active)
same,normalized growth,"S. cerevisiae deletion strains, locus YLR262C, strain YPT6 (second series), stronger effect = lower value",0.677 (active) and 0.514 (active)
same,normalized growth,"S. cerevisiae deletion strains, locus YLR262C, strain YPT6, stronger effect = lower value",0.684 (inactive)
same,normalized growth,"S. cerevisiae deletion strains, locus YLR268W, strain sec22, stronger effect = lower value",0.837 (active)
same,normalized growth,"S. cerevisiae deletion strains, locus YLR320W, strain mms22, stronger effect = lower value",0.837 (active) and 0.73 (active)
same,normalized growth,"S. cerevisiae deletion strains, locus YLR330W, strain CHS5, stronger effect = lower value",0.972 (inactive)
same,normalized growth,"S. cerevisiae deletion strains, locus YLR342W, strain FKS1 (second series), stronger effect = lower value",0.862 (inactive)
same,normalized growth,"S. cerevisiae deletion strains, locus YLR342W, strain FKS1, stronger effect = lower value",0.946 (inactive) and 0.903 (active)
same,normalized growth,"S. cerevisiae deletion strains, locus YLR357W, strain rsc2, stronger effect = lower value",0.882 (inactive) and 0.838 (active)
same,normalized growth,"S. cerevisiae deletion strains, locus YLR370C, strain arc18, stronger effect = lower value",0.958 (inactive) and 0.933 (inactive)
same,normalized growth,"S. cerevisiae deletion strains, locus YLR371W, strain rom2, stronger effect = lower value",0.951 (inactive)
same,normalized growth,"S. cerevisiae deletion strains, locus YLR384C, strain iki3, stronger effect = lower value",0.938 (inactive) and 0.931 (inactive)
same,normalized growth,"S. cerevisiae deletion strains, locus YLR418C, strain cdc73, stronger effect = lower value",0.761 (active)
same,normalized growth,"S. cerevisiae deletion strains, locus YML016C, strain PPZ1, stronger effect = lower value",0.985 (inactive)
same,normalized growth,"S. cerevisiae deletion strains, locus YML032C, strain rad52, stronger effect = lower value",0.87 (active)
same,normalized growth,"S. cerevisiae deletion strains, locus YML120C, strain ndi1, stronger effect = lower value",0.944 (inactive) and 0.942 (inactive)
same,normalized growth,"S. cerevisiae deletion strains, locus YML124C, strain tub3, stronger effect = lower value",0.952 (inactive)
same,normalized growth,"S. cerevisiae deletion strains, locus YMR058W, strain fet3, stronger effect = lower value",0.893 (active) and 0.653 (active)
same,normalized growth,"S. cerevisiae deletion strains, locus YMR078C, strain ctf18, stronger effect = lower value",0.928 (inactive)
same,normalized growth,"S. cerevisiae deletion strains, locus YMR125W, strain sto1, stronger effect = lower value",0.929 (inactive) and 0.907 (inactive)
same,normalized growth,"S. cerevisiae deletion strains, locus YMR129W, stronger effect = lower value",0.94 (inactive)
same,normalized growth,"S. cerevisiae deletion strains, locus YMR205C, strain PFK2, stronger effect = lower value",0.87 (active) and 0.693 (active)
same,normalized growth,"S. cerevisiae deletion strains, locus YMR223W, strain ubp8, stronger effect = lower value",0.906 (inactive)
same,normalized growth,"S. cerevisiae deletion strains, locus YMR231W, strain pep5, stronger effect = lower value",0.934 (inactive) and 0.871 (active)
same,normalized growth,"S. cerevisiae deletion strains, locus YMR263W, strain SAP30, stronger effect = lower value",0.927 (inactive)
same,normalized growth,"S. cerevisiae deletion strains, locus YMR307W, strain GAS1, stronger effect = lower value",0.551 (active)
same,normalized growth,"S. cerevisiae deletion strains, locus YNL067W, strain RPL9B, stronger effect = lower value",0.898 (inactive)
same,normalized growth,"S. cerevisiae deletion strains, locus YNL071W, strain lat1, stronger effect = lower value",0.891 (active) and 0.727 (active)
same,normalized growth,"S. cerevisiae deletion strains, locus YNL128W, strain TEP1, stronger effect = lower value",0.972 (inactive)
same,normalized growth,"S. cerevisiae deletion strains, locus YNL153C, strain GIM3, stronger effect = lower value",0.931 (inactive)
same,normalized growth,"S. cerevisiae deletion strains, locus YNL183C, strain NPR1, stronger effect = lower value",0.894 (inactive)
same,normalized growth,"S. cerevisiae deletion strains, locus YNL209W, strain ssb2, stronger effect = lower value",0.954 (inactive) and 0.871 (active)
same,normalized growth,"S. cerevisiae deletion strains, locus YNL233W, strain BNI4, stronger effect = lower value",0.869 (active)
same,normalized growth,"S. cerevisiae deletion strains, locus YNL248C, strain rpa49, stronger effect = lower value",0.97 (inactive) and 0.818 (active)
same,normalized growth,"S. cerevisiae deletion strains, locus YNL250W, strain rad50, stronger effect = lower value",0.925 (inactive)
same,normalized growth,"S. cerevisiae deletion strains, locus YNL271C, strain bni1, stronger effect = lower value",0.904 (active)
same,normalized growth,"S. cerevisiae deletion strains, locus YNL298W, strain CLA4, stronger effect = lower value",0.893 (active)
same,normalized growth,"S. cerevisiae deletion strains, locus YNL307C, strain MCK1, stronger effect = lower value",0.834 (active)
same,normalized growth,"S. cerevisiae deletion strains, locus YNL322C, strain KRE1 (second series), stronger effect = lower value",0.97 (inactive) and 0.877 (active)
same,normalized growth,"S. cerevisiae deletion strains, locus YNL322C, strain KRE1, stronger effect = lower value",0.978 (inactive)
same,normalized growth,"S. cerevisiae deletion strains, locus YNR049C, strain mso1, stronger effect = lower value",0.966 (inactive) and 0.944 (inactive)
same,normalized growth,"S. cerevisiae deletion strains, locus YNR052C, strain pop2, stronger effect = lower value",0.944 (inactive)
same,normalized growth,"S. cerevisiae deletion strains, locus YOL006C, strain TOP1, stronger effect = lower value",0.686 (inactive)
same,normalized growth,"S. cerevisiae deletion strains, locus YOL012C, strain htz1",0.62 (inactive)
same,normalized growth,"S. cerevisiae deletion strains, locus YOL147C, strain pex11, stronger effect = lower value",0.929 (active)
same,normalized growth,"S. cerevisiae deletion strains, locus YOR001W, strain rrp6, stronger effect = lower value",0.941 (inactive) and 0.903 (inactive)
same,normalized growth,"S. cerevisiae deletion strains, locus YOR061W, strain CKA2, stronger effect = lower value",0.98 (inactive)
same,normalized growth,"S. cerevisiae deletion strains, locus YOR069W, strain VPS5, stronger effect = lower value",0.988 (inactive)
same,normalized growth,"S. cerevisiae deletion strains, locus YOR070C, strain gyp1, stronger effect = lower value",0.957 (inactive) and 0.875 (active)
same,normalized growth,"S. cerevisiae deletion strains, locus YOR080W, strain dia2, stronger effect = lower value",0.97 (inactive) and 0.934 (inactive)
same,normalized growth,"S. cerevisiae deletion strains, locus YOR083W, strain WHI5, stronger effect = lower value",0.912 (inactive) and 0.807 (active)
same,normalized growth,"S. cerevisiae deletion strains, locus YOR106W, strain vam3, stronger effect = lower value",0.915 (inactive) and 0.802 (active)
same,normalized growth,"S. cerevisiae deletion strains, locus YOR136W, strain idh2, stronger effect = lower value",0.968 (inactive)
same,normalized growth,"S. cerevisiae deletion strains, locus YOR144C, strain elg1, stronger effect = lower value",0.932 (active)
same,normalized growth,"S. cerevisiae deletion strains, locus YOR184W, strain ser1, stronger effect = lower value",0.761 (active)
same,normalized growth,"S. cerevisiae deletion strains, locus YOR231W, strain MKK1, stronger effect = lower value",0.905 (inactive)
same,normalized growth,"S. cerevisiae deletion strains, locus YOR265W, strain rbl2, stronger effect = lower value",0.947 (inactive) and 1.01 (inactive)
same,normalized growth,"S. cerevisiae deletion strains, locus YOR270C, strain vph1, stronger effect = lower value",0.746 (active) and 0.518 (active)
same,normalized growth,"S. cerevisiae deletion strains, locus YOR290C, strain snf2, stronger effect = lower value",0.901 (inactive) and 0.85 (active)
same,normalized growth,"S. cerevisiae deletion strains, locus YOR316C, strain cot1, stronger effect = lower value",0.945 (inactive)
same,normalized growth,"S. cerevisiae deletion strains, locus YPL051W, strain arl3, stronger effect = lower value",0.905 (active) and 0.701 (active)
same,normalized growth,"S. cerevisiae deletion strains, locus YPL055C, strain LGE1, stronger effect = lower value",0.91 (inactive)
same,normalized growth,"S. cerevisiae deletion strains, locus YPL078C, strain atp4, stronger effect = lower value",0.926 (inactive) and 0.776 (active)
same,normalized growth,"S. cerevisiae deletion strains, locus YPL106C, strain sse1, stronger effect = lower value",0.911 (inactive) and 0.879 (inactive)
same,normalized growth,"S. cerevisiae deletion strains, locus YPL240C, strain hsp82, stronger effect = lower value",0.962 (inactive) and 0.886 (active)
same,normalized growth,"S. cerevisiae deletion strains, locus YPL241C, strain CIN2, stronger effect = lower value",0.985 (inactive)
same,normalized growth,"S. cerevisiae deletion strains, locus YPL256C, strain CLN2, stronger effect = lower value",0.891 (inactive)
same,normalized growth,"S. cerevisiae deletion strains, locus YPR119W, strain clb2, stronger effect = lower value",0.937 (inactive)
same,normalized growth,"S. cerevisiae deletion strains, locus YPR141C, strain kar3, stronger effect = lower value",0.942 (inactive)
same,normalized growth,"S. cerevisiae deletion strains, locus YPR163C, strain tif3, stronger effect = lower value",0.883 (active)
same,normalized growth,"S. cerevisiae deletion strains, locus YPR167C, strain met16, stronger effect = lower value",0.947 (inactive)
same,normalized growth,"S. cerevisiae deletion strains, strain wtn01, stronger effect = lower value",0.912 (inactive)
same,normalized growth,"S. cerevisiae strains, strain wild type, stronger effect = lower value",0.956 (inactive)
